Test [1] concerns the target Transcription factor E2F1 (Homo sapiens) (UniProt Q01094). The test can be described thus: ATG_E2F_CIS: Attagene CIS-FACTORIAL HepG2 Assay for human E2F Transcription Factor 1 (AID 2282935). The conditions noted are these: HepG2 Attagene cis-reporter, E2F reporter RNA transcripts; actives raise or lower the signal. In short, it runs like this:
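Cis-element reporter mRNA induction in transiently transfected HepG2, 24 h exposure. Activity fitted in both directions relative to DMSO negative control.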

Test [2] can be described thus: ATG_E_Box_CIS: Attagene CIS-FACTORIAL HepG2 Assay for human Enhancer Box (E-box) (AID 2282936). The settings on record: HepG2 E-box cis-reporter transcription, actives raise or lower the signal. Summed up:
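Cells: HepG2 (human liver), transient MRTU transfection. Exposure 24 h. RNA → oligo(dT) RT → PCR → 6-FAM label → HpaI → CE. Activity fitted both directions relative to DMSO.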

The nature of test [3]: ATG_M_61_CIS: Attagene CIS-FACTORIAL HepG2 Assay for M61 Transcription Factor (Internal Marker) (AID 2282937). The settings on record: HepG2 Attagene CIS-FACTORIAL M61 internal marker reporter; actives raise or lower the signal. In short, it runs like this:
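Cells were transfected with reporter units under cis-regulatory promoters, treated with chemicals for 24 h, then lysed for RNA. Reporter transcripts were quantified by RT-PCR and capillary electrophoresis, and activity was fitted bidirectionally against DMSO.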

A short description of test [4]: ATG_EGR_CIS: Attagene CIS-FACTORIAL HepG2 Assay for human Early Growth Response 1 (EGR1) (AID 2282938). The conditions noted are these: HepG2 Attagene CIS-FACTORIAL EGR reporter mRNA; actives raise or lower the signal. Summed up: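 Endogenous TF activity in HepG2 liver cells was gauged through cis-promoter reporter constructs transiently transfected. After 24 h dosing, reporter mRNA was quantified by RT-PCR and capillary electrophoresis, and curves fitted in both directions versus DMSO.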

Test [5] is described as follows: ATG_M_19_CIS: Attagene CIS-FACTORIAL HepG2 Assay for M19 Transcription Factor (Internal Marker) (AID 2282939). The conditions noted are these: HepG2 Attagene CIS-FACTORIAL M19 internal marker reporter; actives raise or lower the signal. Summed up: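 Transfect HepG2 with MRTU reporter library → dose chemical, 24 h → isolate total RNA, reverse-transcribe with oligo(dT) → PCR, 6-FAM label, HpaI cut (2 h, 37 C) → capillary electrophoresis. Bidirectional fit vs DMSO.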

Test [6] is described as follows: ATG_ERE_CIS: Attagene CIS-FACTORIAL HepG2 Assay for Estrogen Response Element (ERE) (AID 2282940). The conditions noted are these: HepG2 ERE cis-reporter, Attagene RNA transcript; actives raise or lower the signal. In short, it runs like this:
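Transient MRTU transfection of human HepG2; cis-element promoters; 24 h dosing; total RNA → RT (oligo dT) → PCR → 6-FAM primer extension → HpaI digest → CE fluorescence. Bidirectional fit, DMSO baseline.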

The nature of test [7]: ATG_Ets_CIS: Attagene CIS-FACTORIAL HepG2 Assay for human Erythroblast Transformation Specific (ETS) (AID 2282941). The settings on record: HepG2 ETS cis-reporter transcription, actives raise or lower the signal. Summed up:
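HepG2 cells transfected with multiple cis-regulated reporter units measuring endogenous ETS-driven transcription, 24 h after dosing. Reporter mRNA quantified by RT-PCR with capillary electrophoresis; bidirectional fit relative to DMSO.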

Test [8] addresses Hepatocyte nuclear factor 3-beta (Homo sapiens) (UniProt Q9Y261). The test can be described thus: ATG_FoxA2_CIS: Attagene CIS-FACTORIAL HepG2 Assay for human Forkhead box A2 (FOXA2) (AID 2282942). The conditions noted are these: HepG2 cis-reporter transcription factor activity, 24 h; actives raise or lower the signal. Summed up:
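Endogenous transcription factor activity was read in HepG2 cells carrying transiently transfected cis-promoter reporter units. After 24 h dosing, reporter mRNA was quantified by RT-PCR and capillary electrophoresis, and values fitted bidirectionally versus DMSO.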

A short description of test [9]: ATG_FoxO_CIS: Attagene CIS-FACTORIAL HepG2 Assay for human Forkhead box O (FoxO) (AID 2282943). The conditions noted are these: HepG2 Attagene cis-reporter, FoxO element, mRNA; actives raise or lower the signal. In short, it runs like this:
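Human hepatoma HepG2 cells carry transiently introduced reporter transcription units controlled by cis promoter elements. Chemical treatment lasted 24 h, and mRNA signal was compared with DMSO.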

A short description of test [10]: ATG_GATA_CIS: Attagene CIS-FACTORIAL HepG2 Assay for human GATA Binding Protein (AID 2282944). The conditions noted are these: HepG2 GATA cis-element reporter, Attagene multiplex mRNA; actives raise or lower the signal. In short, it runs like this:
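Transient MRTU transfection, HepG2, 24 h compound exposure. Total RNA → oligo(dT) RT → PCR → 6-FAM primer extension → HpaI cut → CE. Bidirectional fit vs DMSO.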

The structures appear in SMILES notation. The source made the active and inactive calls. The calls were made as follows: active = hit-call score of the fitted dose curve at least 0.9, where 1 is the maximum; inactive = score below 0.9.

The values that follow come from PubChem BioAssay (EPA / NIEHS).

What is called AC50 is the midpoint of the concentration-response curve, whichever way the signal moves.

Transcription factor E2F1 (Homo sapiens), sequence (Q01094 whole entry, looked up): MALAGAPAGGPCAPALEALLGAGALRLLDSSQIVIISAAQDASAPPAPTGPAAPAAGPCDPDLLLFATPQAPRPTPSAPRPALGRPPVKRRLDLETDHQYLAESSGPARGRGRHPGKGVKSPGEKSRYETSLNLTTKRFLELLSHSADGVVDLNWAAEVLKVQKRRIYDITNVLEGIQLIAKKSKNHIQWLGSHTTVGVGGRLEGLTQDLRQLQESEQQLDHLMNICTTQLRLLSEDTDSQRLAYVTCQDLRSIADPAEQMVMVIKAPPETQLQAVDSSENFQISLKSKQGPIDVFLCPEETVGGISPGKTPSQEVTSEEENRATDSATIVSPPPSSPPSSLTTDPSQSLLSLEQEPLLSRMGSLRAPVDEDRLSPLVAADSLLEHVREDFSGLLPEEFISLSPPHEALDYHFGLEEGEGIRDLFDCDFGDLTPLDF
Hepatocyte nuclear factor 3-beta (Homo sapiens), sequence (Q9Y261 whole entry, looked up): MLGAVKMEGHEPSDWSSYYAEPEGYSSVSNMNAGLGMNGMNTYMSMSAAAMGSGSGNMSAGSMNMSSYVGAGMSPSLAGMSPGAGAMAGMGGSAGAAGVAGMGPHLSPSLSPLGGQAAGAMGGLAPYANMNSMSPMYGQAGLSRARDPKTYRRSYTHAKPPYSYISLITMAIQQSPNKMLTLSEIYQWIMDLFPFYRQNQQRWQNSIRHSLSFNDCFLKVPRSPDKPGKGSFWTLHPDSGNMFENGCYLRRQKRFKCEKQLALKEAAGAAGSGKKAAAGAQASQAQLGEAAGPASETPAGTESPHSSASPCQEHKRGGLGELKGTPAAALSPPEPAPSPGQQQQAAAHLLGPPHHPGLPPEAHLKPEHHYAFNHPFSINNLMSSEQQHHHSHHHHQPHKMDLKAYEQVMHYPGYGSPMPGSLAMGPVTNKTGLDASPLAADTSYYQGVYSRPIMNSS

Regarding `ClC1=C(Cl)C2(Cl)C3C(Cl)C(Cl)CC3C1(Cl)C2(Cl)Cl` (stereo not given), the call in test [1], in test [3], in test [5], in test [7], in [8] and in test [9] was inactive. For the same compound, the compound was classed as inactive in test [10]. Besides, the AC50 in [2] was 52.3 µM (active); in [4], 25.2 µM (active); in [6] it was 11.2 µM (active).

In the case of `CC(C)Nc1ccc(Nc2ccccc2)cc1`, the call in [1], in test [3], in [4], in [5], in [6] and in test [7] was inactive. In addition, the result in [8], in test [9] and in test [10] was inactive. Also, the AC50 in test [2] is 54.8 µM (active).

In the case of `Cc1ccc(C(=O)Cl)cc1`, the compound was classed as inactive in test [1], in [2], in test [3], in test [4], in [5] and in [6]. In addition, the compound was classed as inactive in [7], in test [8], in [9] and in test [10].

As to `O=[N+]([O-])c1cc(Cl)ccc1Cl`, the outcome in test [1], in test [2], in [3], in test [4], in [5] and in test [6] was inactive. Further, the call in test [7], in test [8], in [9] and in [10] was inactive.

Turning to `O=c1[nH]c2ccccc2c(=O)o1`, the result in [1], in test [2], in [3], in test [4], in test [5] and in [6] was inactive. Further, the outcome in [7], in test [8], in [9] and in test [10] was inactive.

As to `FC(F)(F)C(F)(C(F)(F)F)C(F)(F)C(F)(F)CC1CO1` (stereo not given), the compound was classed as inactive in [1], in [2], in test [3], in test [4], in test [5] and in [6]. The compound was called inactive in test [7], in [8], in [9] and in test [10].

Consider `c1ccc(OP(Oc2ccccc2)Oc2ccccc2)cc1`, for which the outcome in test [1], in test [2], in test [3], in test [4], in test [5] and in test [7] was inactive. Also, the compound was called inactive in test [8], in test [9] and in test [10]. For the same compound, the half-maximal activity concentration (AC50) in test [6] is 72.9 µM (active).

For the compound `O=P1(N(CCCl)CCCl)NCCCO1` (stereo not given), the compound was classed as inactive in test [1], in test [2], in test [3], in [4], in test [5] and in test [7]. For the same compound, the compound was called inactive in [8], in test [9] and in test [10]. Besides, the AC50 in test [6] is 3.3 µM (active).

For the compound `Clc1ccc(Oc2ccccc2)cc1`, the compound was called inactive in test [1], in test [2], in test [3], in [4], in test [5] and in test [7]. For the same compound, the call in test [8], in test [9] and in test [10] was inactive. The AC50 in test [6] is 88.4 µM (active).

On to `O=NN1CCCC1`, for which the compound was classed as inactive in [1], in test [2], in test [3], in test [4], in [5] and in test [6]. The call in test [7], in test [8], in [9] and in [10] was inactive.

Turning to `CCOP(=S)(Oc1ccc([N+](=O)[O-])cc1)c1ccccc1` (stereo not given), the result in test [1], in [2], in test [3], in test [4], in test [5] and in test [7] was inactive. For the same compound, the result in [8], in [9] and in test [10] was inactive. The AC50 in [6] was 3.35 µM (active).

For the compound `CCOP(=S)(NC(C)C)Oc1ccccc1C(=O)OC(C)C` (stereo not given), the result in [1], in test [2], in test [3], in test [4], in test [5] and in test [7] was inactive. Also, the call in test [8], in test [9] and in test [10] was inactive. Further, the AC50 in [6] is 11.3 µM (active).

As to `O=S(=O)(F)C(F)(F)C(F)(F)C(F)(F)C(F)(F)C(F)(F)C(F)(F)C(F)(F)C(F)(F)F`, the outcome in test [1], in [2], in test [3], in test [4], in test [5] and in test [6] was inactive. Besides, the call in [7], in test [8], in test [9] and in [10] was inactive.

For `CCCCN(CC)C(=O)SCCC`, the compound was called inactive in test [1], in test [2], in [3], in test [4], in test [5] and in [6]. In addition, the outcome in test [7], in [8], in test [9] and in test [10] was inactive.

With `COP(N)(=S)OC`, the outcome in [1], in test [2], in [3], in test [4], in test [5] and in [6] was inactive. The outcome in [7], in [8], in [9] and in test [10] was inactive.

Consider `CCCCOCC1CO1` (stereo not given), for which the call in [1], in test [2], in [3], in test [4], in test [5] and in test [6] was inactive. The compound was classed as inactive in test [7], in test [8], in [9] and in test [10].

For the compound `COP(=O)(CCC(=O)NCO)OC`, the outcome in [1], in [2], in test [3], in test [4], in test [5] and in test [6] was inactive. Also, the call in [7], in test [8], in test [9] and in test [10] was inactive.

As for `COP(=O)(O)OC`, the compound was classed as inactive in test [1], in [2], in test [3], in [4], in test [5] and in test [6]. Further, the compound was called inactive in [7], in [8], in test [9] and in [10].

With `Cc1cccc(N)c1`, the compound was called inactive in test [1], in test [2], in test [3], in test [4], in [5] and in test [6]. Besides, the compound was classed as inactive in [7], in [8], in test [9] and in test [10].

Regarding `O=C(O)C(F)(F)OC(F)(F)C(F)(F)OC(F)(F)F`, the compound was classed as inactive in test [1], in test [2], in [3], in test [4], in test [5] and in [6]. Moreover, the compound was classed as inactive in test [7], in [8], in test [9] and in test [10].

Take `CCCCC(CC)COC(=O)c1c(Br)c(Br)c(Br)c(Br)c1C(=O)OCC(CC)CCCC` (stereo not given): the compound was called inactive in [1], in [2], in [3], in test [4], in test [5] and in test [6]. The call in [7], in [8], in test [9] and in test [10] was inactive.

As to `O=[N+]([O-])c1ccc(Cl)c(Cl)c1`, the call in test [1], in test [2], in test [3], in [4], in test [5] and in test [6] was inactive. For the same compound, the compound was called inactive in test [7], in test [8], in test [9] and in test [10].

Take `CC(Cl)(Cl)C(=O)O`: the compound was called inactive in test [1], in [2], in test [3], in test [4], in test [5] and in [6]. Besides, the outcome in [7], in [8], in test [9] and in test [10] was inactive.
